Source: PubChem
Most compounds without a hit are left out; they make up all but 7.3% or so of the library.
VACV mCherry inh = inhibitors of vaccinia virus infection (mCherry reporter signal); Vaccinia virus mCherry reporter infection, fluorescence; Potency, µM (highest dose often 36.5 µM), inactives show at the top dose activity change, negative = inhibition, most hits filed as inhibitors; 0.63% of 310,000 active; AID 720579; calls by dose curve; tested in A549 cells; further: potency means the concentration at half of the fitted maximal effect; nearly all actives have a fitted effect of over 35% in size
Vaccinia Venus = vaccinia inhibition (Venus reporter); 0.46% of 330,000 active; AID 720580; Potency, µM (doses to about 36.5 µM), without a hit: top-dose activity change, negative = inhibition, most hits filed as inhibitors; Vaccinia virus Venus reporter expression, fluorescence; calls by dose curve; tested in A549 cells; further: potency means the concentration at half of the fitted maximal effect; nearly all actives have a fitted effect of over 30% in size
FMDV inh = blocks foot and mouth disease virus. FMDV antiviral cell-based qHTS. Potency, µM (highest dose often 57.9 µM), for inactives: at the highest dose activity change, negative = inhibition, most hits filed as inhibitors. 1.2% of 410,000 active. AID 1159524; calls by dose curve; tested in HEK293T cells; further: read-out not given here; potency means the concentration at half of the fitted maximal effect; nearly all actives have a fitted effect of over 45% in size
HCV inh = blocks hepatitis C virus. 3.4% of 340,000 active. Potency, µM (doses to about 41.8 µM), for the others: top-dose activity change, negative = inhibition, actives largely listed as inhibitors. Huh7.5.1 HCVcc-Cre infection, luciferase reporter, 44 h; active means well fitted inhibition curve with a large enough effect; inconclusive means small, poorly fitted or top-dose-only effect, or another doubt; inactive means no such curve, though single readings can be large or run the other way; further: potency means the concentration at half of the fitted maximal effect
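Luciferase read-out (15 sec integration) after a 15 min room-temperature substrate step quantifies HCVcc-Cre infection. Cells, 1,000 per well, had compound added 4 h post-plating, then virus at ~0.5 moi, and were cultured 44 h.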
HCMV inh = inhibitors of human cytomegalovirus; HFF cells, HCMV-luciferase reporter, 72 h; active compounds read low; activity change, negative = inhibition, % at 57.5 µM; AID 1259415; 4.5% of 410,000 active; in the data active means activity change below about -60%; inconclusive means no clear call, values can overlap the other calls; inactive means above about -39%
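Two compound doses tested in HFFs infected with HCMV-luciferase, MOI 1 PFU/cell, 72 h at 37C. Lysate luminescence read with OneGlo; data normalized against buffer-only and 10uM Salinomycin inhibitor controls.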
Numbers without * were called inactive; i = inactive; ? = inconclusive; . = no result given; [ ] = another dose, or the depositor's remark. On the % scale 0 is the no-effect control and ±100 the full control effect.

SMILES | VACV mCherry inh | Vaccinia Venus | FMDV inh | HCV inh | HCMV inh
Cc1cc(NC(C)c2ccccc2)n2ncc(-c3ccccc3)c2n1 (configuration not stated) | . | . | 15.2% | ? | 85.1
N#C/C(=C(/O)COC(=O)CSc1ccc(Cl)cc1)c1nc2ccccc2[nH]1 | -9.1% | -20.0% | ? | 0.3% | -80.7*
O=C1CC(N2CCN(c3ccc(F)cc3)CC2)C(=O)N1Cc1cccs1 (configuration not stated) | . | -14.9% | -21.6% | -4.2% | 2.5
O=C1CN=C(c2ccc(Br)cc2)c2c(sc3c2CCCC3)N1CCN1CCCCC1 | . | . | ? | -18.0% | -96.7*
O=C(COc1ccc(F)cc1Cl)Nc1cccc(S(=O)(=O)N2CCCC2)c1 | . | . | 25.7% | 10µM* | -1.6
O=C(CC1N=C2c3ccccc3N=C(SCc3ccc(Cl)cc3)N2C1=O)NCCc1ccccc1 (configuration not stated) | -28.7% | -28.3% | -2.3% | . | 12.9
COCCNC(=O)Cn1nc(C)c2c(C)n(-c3ccc(C)cc3)nc2c1=O | -8.6% | -5.8% | 0.0% | . | 0.0
O=C1NC(c2cccc3ccccc23)Nc2ccccc21 (configuration not stated) | ? | ? | 5.3% | 0.3% | -69.0*
COc1cccc(CN2C(=O)[C@H]3Cc4c([nH]c5ccccc45)C(C)(C)N3C2=O)c1 | . | . | 35.5µM* | . | -18.8
Cc1ccccc1C(=O)NCC(=O)Nc1ccc(C)c(S(=O)(=O)N2CCCCCC2)c1 | -10.9% | -15.6% | 35.5µM* | 8.91µM* | -12.4
Cc1ccc(C)c(C(C)NC(=S)NCc2ccc(F)cc2)c1 (configuration not stated) | -9.6% | -15.8% | -0.8% | ? | -29.3
CCSc1nc2ccc(OC)cc2cc1C#N | -13.8% | -3.3% | 0.0% | 10µM* | 45.9
Cc1cnc(SCc2ccccn2)nc1C1CCCN(C(=O)c2ccc3c(c2)OCCO3)C1 (configuration not stated) | -11.7% | -5.7% | -2.7% | . | .
O=C1CN(C(=O)CSc2nncs2)c2ccccc2N1 | i | -6.5% | 60.3% | 10.6% | -14.3
CCOc1ccc(C(=O)Nc2cc(-c3nc4ccccc4[nH]3)ccc2Cl)cc1[N+](=O)[O-] | -22.2% | ? | -10.9% | ? | -85.3*
Cc1cc(NC2CCCC2)n2nc(C)c(-c3ccccc3)c2n1 | i | -24.6% | -10.1% | ? | 18.2
Cc1ccc(NC(=O)CCc2ccc(C)o2)cc1 | i | -15.8% | 22.2% | -14.0% | -28.5
CC1(C)Cc2c(sc(NC(=O)COc3ccccc3)c2C#N)C(C)(C)N1 | -10.4% | -23.9% | -8.6% | 12.6µM* | 13.7
Cc1c(NC(=O)C(C)N2C(=O)C3C4C=CC(C4)C3C2=O)c(=O)n(-c2ccccc2)n1C (configuration not stated) | i | -0.7% | 0.4% | 6.4% | -65.8*
Cc1ccccc1C(=O)N1CCC(C(=O)Nc2ccc(C)c(S(=O)(=O)N3CCCCC3)c2)CC1 | . | . | ? | 10µM* | 0.0
Cc1ccc(CN2CCSc3ccc(C(=O)N4CCOCC4)cc32)cc1 | . | . | 5.3% | -22.7% | .
COc1ccc(Cl)cc1NC(=O)C(C)N1CCN(c2ccccn2)CC1 (configuration not stated) | . | . | ? | ? | -74.3*
Cc1c(NC(C)c2ccccc2O)c(=O)n(-c2ccccc2)n1C (configuration not stated) | . | . | -8.9% | 9.6% | 70.6
O=C(COc1ccc(Cl)cc1)NCC(c1ccco1)S(=O)(=O)c1ccc(F)cc1 (configuration not stated) | -8.8% | -14.2% | -25.0% | . | -14.7
CCCc1cc(=O)oc2cc(O[C@@H]3O[C@H](CO)[C@@H](O)[C@H](O)[C@H]3O)ccc12 | . | . | -6.5% | -5.0% | ?
SMILES | VACV mCherry inh | Vaccinia Venus | FMDV inh | HCV inh | HCMV inh
COc1ccc(CCNC(=O)CS(=O)(=O)Cc2nc(-c3cccc(Cl)c3)oc2C)cc1OC | -10.7% | -12.0% | ? | . | -20.1
Cc1cc(C(=O)NC2CCCc3c2cnn3-c2cccc(C)c2C)no1 (configuration not stated) | ? | 2.1% | -16.8% | 11.2µM* | -97.3*
CCCCCCCCCc1ccc(O)cc1 | 16.5% | 0.0% | -5.2% | . | .
Cc1nn2c(=O)cc(COC(=O)c3ccc(NC(=O)c4ccc(C(C)(C)C)cc4)cc3)nc2s1 | -7.1% | -20.3% | 12.2% | . | -38.1
CCOC(=O)/C=c1\s/c(=C\c2ccccc2C)c(=O)n1CC(=O)NCc1ccc2c(c1)OCO2 | -13.9% | -28.2% | 19.4% | -1.3% | 3.1
CC(C)c1nn2c(=O)cc(COC(=O)c3ccccc3NC(=O)c3cccc(Cl)c3)nc2s1 | i | -20.9% | 8.91µM* | . | -29.9
c1ccc(-c2ccc(-c3cn4c(n3)CCC4)cc2)cc1 | -13.6% | -21.6% | ? | ? | -61.7*
COCCN1CC(O)=C(c2nc3ccccc3c(=O)[nH]2)C1=N | . | -15.7% | 6.2% | 14.1% | 17.4
CCCCCCCCn1c(=O)c(C(=O)OC)c(N)c2ccccc21 | ? | ? | ? | 12.6µM* | -64.4*
CCN(CC)c1ccc([N+](=O)[O-])cc1/C=N/NC(=O)CC#N | -20.8% | -7.3% | -24.6% | 0.8% | -22.0
COc1ccc(NC(=O)C2(C)CCN2Cc2csc3ccccc23)cc1OC (configuration not stated) | ? | -25.5% | ? | . | 0.9
CC(=O)c1c(C)[nH]c(C(=O)OCC(=O)NCCc2ccc(Cl)cc2)c1C | . | -15.2% | -2.5% | 11.2µM* | 9.8
Cc1ccc(CS(=O)(=O)c2ccc(C(=O)N3CCCCC3)cc2[N+](=O)[O-])cc1 | -25.1% | -13.4% | ? | -9.4% | -26.8
Cn1nc(-c2ccc(OCC(=O)N3CCN(Cc4ccccc4)CC3)cc2)c2ccccc2c1=O | -14.0% | ? | 15.8µM* | 6.31µM* | ?
CCCCN=C[C@]12CCC(O)CC1(O)CCC1[C@@H]2CC[C@]2(C)[C@H](C3C=CC(=O)O3)CCC12O (some centres not stated) | 0.316µM* | 0.316µM* | -24.4% | 4.47µM* | -96.8*
O=C(CCc1nnc2n(Cc3ccccc3Cl)c(=O)c3ccccc3n12)Nc1ccccc1 | -20.6% | -20.1% | -3.8% | . | -19.9
O=C(Nc1ccc2c(c1)CCC2)C1CCN(c2c3c(nc4ncnn24)CCC3)CC1 | . | . | ? | 4.47µM* | -101.0*
CCn1c(NCc2cccc(Cl)c2)nc2ccccc21 | i | 2.3% | -22.0% | . | 0.3
Cc1nnc(NC(=O)c2nc(S(=O)(=O)Cc3ccccc3C)ncc2Cl)s1 | . | . | 25.1µM* | ? | -102.1*
CC(=O)N(C)c1ccc(NC(=S)Nc2cccc3ccccc23)cc1 | i | -2.8% | -10.2% | -3.4% | -71.3*
Clc1ccccc1-c1nnc(SCc2nc(-c3ccccc3)no2)n1-c1ccccc1 | -20.7% | -16.1% | 25.1µM* | . | ?
CC[C@H](C)[C@@H](C(=O)NCCCCCCCCCCC(=O)N1CCN(C(=O)OC(C)(C)C)CC1)n1cc(CCCCCNC(=O)OC(C)(C)C)nn1 | ? | ? | ? | ? | -69.5*
CC(C)Cn1c(SCC(=O)Nc2cccnc2Cl)nnc1-c1ccco1 | -16.2% | 6.6% | 6.8% | 5.5% | -38.9
Cc1cccc(NCC(=O)N/N=C\c2cccc(Oc3ccccc3)c2)c1 | . | . | ? | -19.9% | -67.2*
CC(C)c1ccc(CN(C)C(=O)c2ccc(S(=O)(=O)NCc3ccco3)cc2)cc1 | . | . | -25.5% | 6.31µM* | ?
